Source: PubChem BioAssay AID1159580 (chemical genetic matrix, 2015)
Out of some 5,500 compounds screened, about 2,000 (36%) were called active. Inconclusive results (about 18%) are left out. Rule as the data show it: active = normalized growth mostly below about 0.91 (no sharp cut-off); inconclusive = no clear call, values can overlap the other calls; inactive = mostly above about 0.92. Some of the results follow.

Test: chemical genetic growth profiling, strain panel (AID 1159580);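 also: tested at 20 µM; growth read once vehicle control cultures reached saturation at 30 °C; 1 = growth at the plate median or of vehicle wells; lower values mean less growth of the strain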
Details: growth OD
[1] = S. cerevisiae deletion strains, locus YAL013W, strain DEP1, stronger effect = lower value
[2] = S. cerevisiae deletion strains, locus YBR229C, strain ROT2, stronger effect = lower value
[3] = S. cerevisiae deletion strains, locus YDL101C, strain DUN1, stronger effect = lower value
[4] = S. cerevisiae deletion strains, locus YDR150W, strain NUM1, stronger effect = lower value
[5] = S. cerevisiae deletion strains, locus YEL061C, strain CIN8, stronger effect = lower value
[6] = S. cerevisiae deletion strains, locus YGR078C, strain PAC10, stronger effect = lower value
[7] = S. cerevisiae deletion strains, locus YHR030C, strain SLT2, stronger effect = lower value
[8] = S. cerevisiae deletion strains, locus YJR043C, strain POL32, stronger effect = lower value
[9] = S. cerevisiae deletion strains, locus YJR075W, strain HOC1, stronger effect = lower value
[10] = S. cerevisiae deletion strains, locus YLR039C, strain RIC1, stronger effect = lower value
[11] = S. cerevisiae deletion strains, locus YLR262C, strain YPT6, stronger effect = lower value
[12] = S. cerevisiae deletion strains, locus YMR263W, strain SAP30, stronger effect = lower value
[13] = S. cerevisiae deletion strains, locus YNL153C, strain GIM3, stronger effect = lower value
[14] = S. cerevisiae deletion strains, locus YNL322C, strain KRE1, stronger effect = lower value
[15] = S. cerevisiae deletion strains, locus YOL006C, strain TOP1, stronger effect = lower value
[16] = S. cerevisiae deletion strains, locus YPL055C, strain LGE1, stronger effect = lower value
[17] = S. cerevisiae deletion strains, locus YPL241C, strain CIN2, stronger effect = lower value
[18] = S. cerevisiae strains, strain wild type, stronger effect = lower value

Measured: normalized growth

CSc1nc(N)nc(N2CCCCC2)n1
inactive: [1] 1 | [2] 1 | [3] 1 | [4] 0.982 | [5] 1 | [6] 1 | [7] 0.951 | S. cerevisiae deletion strains, locus YHR087W, strain rtc3, stronger effect = lower value 1 | [8] 1 | [9] 1 | [10] 1.01 | S. cerevisiae deletion strains, locus YLR058C, strain SHM2 (second series), stronger effect = lower value 1.02 | S. cerevisiae deletion strains, locus YLR085C, strain ARP6, stronger effect = lower value 0.936 | [11] 1.02 | S. cerevisiae deletion strains, locus YML094W, strain GIM5, stronger effect = lower value 0.944 | S. cerevisiae deletion strains, locus YMR219W, strain ESC1, stronger effect = lower value 1.01 | [12] 1.02 | [13] 0.99 | S. cerevisiae deletion strains, locus YNL298W, strain CLA4 (second series), stronger effect = lower value 1.02 | [14] 1 | S. cerevisiae deletion strains, locus YNR030W, strain Alg12, stronger effect = lower value 1.01 | [15] 0.812 | [16] 0.939 | [17] 0.935 | S. cerevisiae deletion strains, locus YPR135W, strain CTF4, stronger effect = lower value 0.946 | [18] 1.01

CNC(=O)[C@H]1O[C@@H](n2cnc3c(NCc4ccc(N)cc4)ncnc32)C(O)[C@H]1O (stereo not given in full)
inactive: [1] 0.978 | S. cerevisiae deletion strains, locus YAL040C, strain CLN3, stronger effect = lower value 0.991 | S. cerevisiae deletion strains, locus YER002W, strain NOP16, stronger effect = lower value 1.02 | [6] 0.986 | S. cerevisiae deletion strains, locus YNL175C, strain NOP13, stronger effect = lower value 1.02 | S. cerevisiae deletion strains, locus YNL197C, strain WHI3, stronger effect = lower value 1.01 | S. cerevisiae deletion strains, locus YNL224C, strain SQS1, stronger effect = lower value 1.02 | S. cerevisiae deletion strains, locus YOR083W, strain WHI5 (second series), stronger effect = lower value 0.995

NCC1OC(OC2C(CO)OC(OC3C(O)C(N)CC(N)C3OC3OC(CO)C(O)CC3N)C2O)C(N)C(O)C1OC1OC(CO)C(O)C(O)C1O (stereo not given)
inactive: [1] 0.997 | S. cerevisiae deletion strains, locus YBR021W, strain FUR4, stronger effect = lower value 1.17 | [2] 0.999 | S. cerevisiae deletion strains, locus YCL029C, strain bik1, stronger effect = lower value 0.977 | S. cerevisiae deletion strains, locus YDL035C, strain GPR1, stronger effect = lower value 0.996 | S. cerevisiae deletion strains, locus YDL074C, strain BRE1, stronger effect = lower value 0.993 | [3] 0.992 | S. cerevisiae deletion strains, locus YDL134C, strain PPH21, stronger effect = lower value 1.01 | S. cerevisiae deletion strains, locus YDL185W, strain tfp1, stronger effect = lower value 0.958 | S. cerevisiae deletion strains, locus YDL192W, strain arf1, stronger effect = lower value 0.984 | S. cerevisiae deletion strains, locus YDR101C, strain arx1, stronger effect = lower value 0.978 | [4] 0.991 | S. cerevisiae deletion strains, locus YDR162C, strain NBP2, stronger effect = lower value 0.992 | S. cerevisiae deletion strains, locus YDR318W, strain mcm21, stronger effect = lower value 0.997 | S. cerevisiae deletion strains, locus YDR388W, stronger effect = lower value 0.998 | S. cerevisiae deletion strains, locus YDR502C, strain sam2, stronger effect = lower value 0.988 | [5] 0.995 | S. cerevisiae deletion strains, locus YER110C, stronger effect = lower value 0.986 | S. cerevisiae deletion strains, locus YER155C, strain BEM2, stronger effect = lower value 0.995 | S. cerevisiae deletion strains, locus YER167W, strain BCK2, stronger effect = lower value 0.997 | S. cerevisiae deletion strains, locus YGL078C, strain dbp3, stronger effect = lower value 0.997 | S. cerevisiae deletion strains, locus YGL086W, strain mad1, stronger effect = lower value 1.01 | S. cerevisiae deletion strains, locus YGL248W, strain PDE1, stronger effect = lower value 0.996 | [6] 0.974 | S. cerevisiae deletion strains, locus YGR135W, strain pre9, stronger effect = lower value 0.993 | S. cerevisiae deletion strains, locus YGR229C, strain SMI1, stronger effect = lower value 0.991 | S. cerevisiae deletion strains, locus YGR252W, strain gcn5, stronger effect = lower value 1.18 | [7] 0.993 | S. cerevisiae deletion strains, locus YHR079C, strain IRE1 (second series), stronger effect = lower value 0.986 | S. cerevisiae deletion strains, locus YHR094C, strain hxt1, stronger effect = lower value 0.975 | S. cerevisiae deletion strains, locus YHR129C, strain ARP1, stronger effect = lower value 0.988 | S. cerevisiae deletion strains, locus YHR200W, strain rpn10, stronger effect = lower value 0.993 | S. cerevisiae deletion strains, locus YIL066C, strain RNR3, stronger effect = lower value 0.987 | S. cerevisiae deletion strains, locus YIL073C, strain SPO22, stronger effect = lower value 0.899 | S. cerevisiae deletion strains, locus YIL125W, strain kgd1, stronger effect = lower value 0.995 | S. cerevisiae deletion strains, locus YIR030C, strain dcg1, stronger effect = lower value 0.988 | S. cerevisiae deletion strains, locus YJL095W, strain BCK1, stronger effect = lower value 0.982 | S. cerevisiae deletion strains, locus YJL134W, strain LCB3, stronger effect = lower value 0.992 | S. cerevisiae deletion strains, locus YJL168C, strain set2, stronger effect = lower value 0.986 | S. cerevisiae deletion strains, locus YJL187C, strain SWE1 (second series), stronger effect = lower value 0.988 | [8] 0.992 | [9] 0.98 | S. cerevisiae deletion strains, locus YKL009W, strain mrt4, stronger effect = lower value 0.976 | S. cerevisiae deletion strains, locus YKL068W, stronger effect = lower value 0.978 | S. cerevisiae deletion strains, locus YKL085W, strain MDH1 (second series), stronger effect = lower value 0.983 | S. cerevisiae deletion strains, locus YKL085W, strain MDH1, stronger effect = lower value 0.983 | S. cerevisiae deletion strains, locus YKL190W, strain CNB1, stronger effect = lower value 0.995 | S. cerevisiae deletion strains, locus YKR001C, strain vps1, stronger effect = lower value 0.991 | [10] 0.944 | S. cerevisiae deletion strains, locus YLR058C, strain SHM2, stronger effect = lower value 0.999 | S. cerevisiae deletion strains, locus YLR102C, strain apc9, stronger effect = lower value 0.997 | [11] 0.916 | S. cerevisiae deletion strains, locus YLR268W, strain sec22, stronger effect = lower value 0.962 | S. cerevisiae deletion strains, locus YLR330W, strain CHS5, stronger effect = lower value 0.985 | S. cerevisiae deletion strains, locus YLR342W, strain FKS1 (second series), stronger effect = lower value 1.07 | S. cerevisiae deletion strains, locus YLR371W, strain rom2, stronger effect = lower value 0.986 | S. cerevisiae deletion strains, locus YLR418C, strain cdc73, stronger effect = lower value 1 | S. cerevisiae deletion strains, locus YML016C, strain PPZ1, stronger effect = lower value 1.01 | S. cerevisiae deletion strains, locus YML032C, strain rad52, stronger effect = lower value 0.981 | S. cerevisiae deletion strains, locus YML124C, strain tub3, stronger effect = lower value 1.01 | S. cerevisiae deletion strains, locus YMR078C, strain ctf18, stronger effect = lower value 0.993 | S. cerevisiae deletion strains, locus YMR223W, strain ubp8, stronger effect = lower value 1.03 | [12] 0.985 | S. cerevisiae deletion strains, locus YMR307W, strain GAS1, stronger effect = lower value 1.11 | S. cerevisiae deletion strains, locus YNL067W, strain RPL9B, stronger effect = lower value 0.976 | S. cerevisiae deletion strains, locus YNL128W, strain TEP1, stronger effect = lower value 0.994 | [13] 0.988 | S. cerevisiae deletion strains, locus YNL233W, strain BNI4, stronger effect = lower value 1 | S. cerevisiae deletion strains, locus YNL250W, strain rad50, stronger effect = lower value 1 | S. cerevisiae deletion strains, locus YNL271C, strain bni1, stronger effect = lower value 0.985 | S. cerevisiae deletion strains, locus YNL298W, strain CLA4, stronger effect = lower value 0.984 | S. cerevisiae deletion strains, locus YNL307C, strain MCK1, stronger effect = lower value 1 | [14] 0.995 | S. cerevisiae deletion strains, locus YNR052C, strain pop2, stronger effect = lower value 0.991 | [15] 0.948 | S. cerevisiae deletion strains, locus YOL012C, strain htz1 1.18 | S. cerevisiae deletion strains, locus YOL147C, strain pex11, stronger effect = lower value 0.998 | S. cerevisiae deletion strains, locus YOR061W, strain CKA2, stronger effect = lower value 0.997 | S. cerevisiae deletion strains, locus YOR069W, strain VPS5, stronger effect = lower value 1 | S. cerevisiae deletion strains, locus YOR136W, strain idh2, stronger effect = lower value 0.986 | S. cerevisiae deletion strains, locus YOR144C, strain elg1, stronger effect = lower value 0.985 | S. cerevisiae deletion strains, locus YOR184W, strain ser1, stronger effect = lower value 0.97 | S. cerevisiae deletion strains, locus YOR316C, strain cot1, stronger effect = lower value 0.965 | [16] 0.966 | [17] 0.997 | S. cerevisiae deletion strains, locus YPR119W, strain clb2, stronger effect = lower value 0.999 | S. cerevisiae deletion strains, locus YPR141C, strain kar3, stronger effect = lower value 0.985 | S. cerevisiae deletion strains, locus YPR163C, strain tif3, stronger effect = lower value 0.983 | S. cerevisiae deletion strains, locus YPR167C, strain met16, stronger effect = lower value 0.981 | S. cerevisiae deletion strains, strain wtn01, stronger effect = lower value 0.954 | [18] 1
